One test deals with SELO. Put plainly: pooled miR-30 sensor sort-seq; sequence = guide strand. The following applies: shRNA.
The sequence TTTGGGATTACCATCATAGAAC gave a sensor-assay potency score (higher = more potent) of -1.22. The same measure, in the same setting: the result for TGTTTGTGAAGTCGGCACCGGT reads -1.02; that for TCGCTGCATAGAAACTCCCGGA, -0.819; that for AACACGTCGCGCACCACCGTGG, -0.914. On the same count and under the same terms, the result for TTCGCTGCATAGAAACTCCCGG reads 0.0168; that for TTGAGCTGCAGCTCCCAGCGCT, -0.647; that for TTGTCGGTGTTGAGCACGCCGT, -1.37.

The target of a further test is SEMA3B. The description is as above. The following applies: shRNA.
Turning to TACTTTAGTACAGTCGGCCTGC, the sensor-assay potency score (higher = more potent) turned out to be 0.558. Regarding TACCTTGACAAACTTGGGCTCA, the sensor-assay potency score (higher = more potent) is -0.131. Still for that read-out and setting: then TCTCCGGAGCACAACGTGCTGG, with -0.802; and TTGCATGCTGGTGACAGCGGCC, with -0.767. Same read-out and setting: the result for TAGATTTTGTCGTCGTCTGGGT reads 0.074; that for TTGGTGGAACTGAAGGTGCCAA, -0.717; that for TTGTGTTCCAGCAGCGCGGGAC, -0.691. The same measure, in the same setting: then TTGGAAGAAATTTGCATGCTGG, with 0.12. In the case of AACTGGATGACATCGTCTGGGA, the sensor-assay potency score (higher = more potent) was -0.898. Still for that read-out and setting: then ATGCTGTACACGCACACCGCAG, with -1.8; and TTCAGGAACGTCGTCCACTTGT, with -0.531. On the same count and under the same terms, the result for TCACACTCCAGAAAGGCGCTGC reads 0.144.

For the next test, the target named is SEMA5A. Described as above. The conditions noted are these: shRNA.
With TTTCGATTCTCTGTCTTCCCAC, the sensor-assay potency score (higher = more potent) came out at 0.0611. Same read-out and setting: then TTAGAGTCAAACACACACGGCC, with -0.151; and ATATCGTTCTTGCACACCCGGG, with -1.15. The same measure, in the same setting: the result for TTGCAGTATCTTTCCTCGCGGT reads -0.492; that for TTATGAAATATTATGGACCTAT, -0.515. Still for that read-out and setting: then TAGAACAGTACCGCATTTCGAT, with -0.368. The sequence TTCTTCGCTCTGAACTCCCGTA gave a sensor-assay potency score (higher = more potent) of -0.152.

The sequence TATCGTTCTTGCACACCCGGGC came in with a sensor-assay potency score (higher = more potent) of -0.125. Still for that read-out and setting: the result for ATTAGAGTCAAACACACACGGC reads -0.728. On the same count and under the same terms, the result for TCTTCCAGCAAACAGCTGCTTG reads -1.24.

For ATCTCTTCCAGCAAACAGCTGC, the sensor-assay potency score (higher = more potent) was -0.82. On the same count and under the same terms, then TTGAAGACGCACACAGCTGAGG, with -0.713.

The target in a further test is SEMA6D. Described as above. The conditions noted are these: shRNA.
The sequence TACTTTTTCAATGTCATCCATG yielded a sensor-assay potency score (higher = more potent) of -0.449.

Consider TACTGTATAAACTTGATCCCTG, for which the sensor-assay potency score (higher = more potent) was 0.49. Same read-out and setting: the result for TTTAGGAGAATCAATATTCTGT reads -0.109; that for TAATAGACTGCAGAACATCAAA, -1.03; that for TTGGGTGGTAGCTCTTTCCGAC, -0.271. As to TTTTTTTTGACATTTGTGCAAG, the sensor-assay potency score (higher = more potent) was -0.63.

The sequence TATTCTAAGGTACTCAACCTGT registered a sensor-assay potency score (higher = more potent) of -0.752. In turn, TATGTCTGTAATAGACTGCAGA showed a sensor-assay potency score (higher = more potent) of -0.657. With TTGATTTGTATTATGTCTGTAA, the sensor-assay potency score (higher = more potent) was determined as 0.267.

Source of the values: the OligoGym collection.
Further: reference of the scale not given here.
